The nature of test [1]: TOX21_p53_BLA_p2_viability: Viability Assessment in the Tox21 HCT-116 p53 Agonism Beta-lactamase Assay, Phase 2 (AID 2283591).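 Note: compound exposure lasted 16 h at 37 °C; actives lower the ATP signal meaning cytotoxicity.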 The gist of the method: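 HCT116 p53-bla cells, 4000/well, dosed after 5 h plating (217-fold dilution of DMSO stocks) and incubated 16 h at 37C. Viability taken as cellular ATP by CellTiter-Glo luminescence after 30 min RT; signal loss marks cytotoxicity.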

A short description of test [2]: TOX21_p53_BLA_p3_viability: Viability Assessment in the Tox21 HCT-116 p53 Agonism Beta-lactamase Assay, Phase 3 (AID 2283593).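 Note: cells exposed to compound for 16 h before reading.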 The gist of the method: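 HCT116 cells, 4000/well, dosed 5 h after plating by pin transfer (217-fold dilution from DMSO stock) and incubated 16 h at 37C, 5% CO2. Viability read as ATP luminescence with CellTiter-Glo after 30 min at room temperature.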

Test [3] can be described thus: TOX21_p53_BLA_p4_viability: Viability Assessment in the Tox21 HCT-116 p53 Agonism Beta-lactamase Assay, Phase 4 (AID 2283597).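 Note: hits lower the luminescence signal meaning cytotoxicity.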 In short, it runs like this: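 Cytotoxicity was inferred from loss of CellTiter-Glo luminescence. HCT116 cells had been dosed with compounds after 5 h plating, incubated 16 h at 37C and 5% CO2, and exposed to the CCF4-AM substrate for 2 h.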

Test [4] can be described thus: TOX21_p53_BLA_p5_viability: Viability Assessment in the Tox21 HCT-116 p53 Agonism Beta-lactamase Assay, Phase 5 (AID 2283600). The gist of the method: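 Luciferase-coupled ATP quantitation of cells treated for 16 h (37C, 5% CO2) with test chemicals delivered in DMSO via a 217-fold dilution; 4000 cells/well; reagent incubated 30 min at room temperature before luminescence reading.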

Test [5] has as its target PGR (gene 5241) (UniProt P06401). In words: TOX21_PR_BLA_Followup_Antagonist_ratio: Tox21 HEK293 Progesterone Receptor (PR) Antagonism Beta-lactamase Follow-Up Assay, Ratio (AID 2283934).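 Note: PR-UAS-bla HEK293T cells stimulated with 1 nM R5020 agonist for 16 hr.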 The gist of the method: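 Cells are plated, rested 6 hr, then dosed with test compound in DMSO and challenged with 1 nM promegestone. After 16 hr incubation, substrate loading for 2 h at room temperature precedes fluorescence reading; viability is measured in the same wells.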

Test [6] in a line: TOX21_PR_BLA_Followup_Agonist_viability: Viability Assessment in the Tox21 HEK293 Progesterone Receptor (PR) Agonism Beta-lactamase Follow-Up Assay (AID 2283935).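 Note: signal loss means lower viability so actives are cytotoxic.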 In short, it runs like this:
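Cells were plated in medium with 2% charcoal-stripped FBS and rested 6 hr. Compounds in DMSO were then added for 16 hr at 37C, followed by the FRET substrate step and CellTiter-Glo luminescence after 30 min.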

The nature of test [7]: TOX21_PR_BLA_Followup_Antagonist_viability: Viability Assessment in the Tox21 HEK293 Progesterone Receptor (PR) Antagonism Beta-lactamase Follow-Up Assay (AID 2283936).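 Note: cells exposed to compound with R5020 agonist for 16 h; hits lower the luminescence signal meaning cytotoxicity.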 The gist of the method:
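PR-UAS-bla HEK293T cells in medium with 2% charcoal-stripped FBS were treated with compounds plus R5020 for 16 hr at 37C. After the beta-lactamase read, CellTiter-Glo was added to the same wells and luminescence read after 30 min at room temperature.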

Test [8] addresses PGR (gene 5241) (UniProt P06401). In words: TOX21_PR_LUC_Followup_Agonist: Tox21 HEK293 Progesterone Receptor (PR) Agonism Luciferase Follow-Up Assay (AID 2283937; active = hit-call score of the fitted dose curve at least 0.9, where 1 is the maximum; inactive = score below 0.9). The gist of the method:
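Seed HEK293-PR-A-luc cells, wait 5 h, add compounds in DMSO, incubate 16 h at 37C, add ONE-Glo, read luminescence after 30 min. Activity is increase over DMSO controls; run with a viability counter-screen.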

Test [9] shares this target. In words: TOX21_PR_LUC_Followup_Antagonist: Tox21 HEK293 Progesterone Receptor (PR) Antagonism Luciferase Follow-Up Assay (AID 2283938).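 Note: curve fitted upward as signal gain over DMSO baseline despite antagonist label.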 In short, it runs like this:
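HEK293-PR-A-luc cells were precultured 5 days in medium with 10% charcoal-stripped FBS, seeded 3,000/well, then exposed to compounds in DMSO for 16 h at 37C. Luciferase was read by ONE-Glo luminescence after 30 min at room temperature.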

Test [10] in a line: TOX21_PR_LUC_Followup_Agonist_viability: Viability Assessment in the Tox21 HEK293 Progesterone Receptor (PR) Agonism Luciferase Follow-Up Assay (AID 2283941).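 Note: loss of signal means cytotoxicity so actives lower viability.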 In short, it runs like this: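 Multiplexed viability endpoint of the PR agonist luciferase follow-up: HEK293-PR-A-luc cells treated 16 h at 37C, with viability scored as decrease in CellTiter-Glo ATP signal.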
Test [11] in a line: CCTE_Harrill_HTTr_Viability_MCF7: CCTE's 6-hour Cell Viability Assessment for the High-Throughput Transcriptomics (HTTr) Platform, in MCF-7 cells cultured in DMEM + 10% fetal bovine serum, Harrill Lab (AID 2284010; active = hit-call score of the fitted dose curve at least 0.9, where 1 is the maximum; inactive = score below 0.9). In short, it runs like this: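 Read-out is propidium iodide gain of signal by high-content imaging, reflecting membrane integrity loss. Measurements are taken 6 h after dosing, eight concentrations per chemical, with DMSO serving as baseline for bidirectional curve fitting.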

Test [12] in a line: CCTE_Harrill_HTTr_Apoptosis_MCF7: CCTE's 6-hour Apoptosis Assessment for the High-Throughput Transcriptomics (HTTr) Platform, in MCF-7 cells cultured in DMEM + 10% fetal bovine serum, Harrill Lab (AID 2284011; active = hit-call score of the fitted dose curve at least 0.9, where 1 is the maximum; inactive = score below 0.9). In short, it runs like this: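 MCF-7 cells in DMEM + 10% fetal bovine serum were exposed to chemicals for 6 hours over an eight-point dilution series. Caspase-3/7 activation was imaged by high content imaging with CellEvent Caspase 3/7 Green; bidirectional fitting used DMSO as baseline.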

Test [13] is described as follows: CCTE_Harrill_HTTr_CellCount_MCF7: CCTE's Cell Proliferation Assessment for the High-Throughput Transcriptomics (HTTr) Platform, Harrill Lab (AID 2284012).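 Note: cells exposed to compound for six hours; intended direction is loss of nuclei count meaning fewer cells.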 In short, it runs like this: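 Cell count served as viability reporter: loss of Hoechst-stained nuclei, counted by high content imaging, marks decreased growth or survival. Exposure was 6 h in MCF-7 cells across eight concentrations, with DMSO as baseline.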

The target of test [14] is Cellular tumor antigen p53 (Homo sapiens) (UniProt P04637). In words: TOX21_p53_BLA_p4_ratio: Tox21 HCT-116 p53 Agonism Beta-lactamase Assay, Ratio, Phase 4 (AID 2283601). The gist of the method: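 HCT-116 p53 beta-lactamase reporter cells (4000/well) preincubated 5 h, then compound (217-fold dilution of DMSO stock) for 16 h at 37C. CCF4-AM substrate added 2 h at room temperature; 460/530 nm emission ratio fitted upward versus DMSO.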

Test [15] has the same target. In words: TOX21_p53_BLA_p5_ratio: Tox21 HCT-116 p53 Agonism Beta-lactamase Assay, Ratio, Phase 5 (AID 2283599). In short, it runs like this: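 HCT-116 p53-bla cells (4000/well) plated 5 h, dosed with compound (217-fold DMSO dilution) for 16 h at 37 C; CCF4-AM substrate 2 h at room temperature. Activity is the 460/530 nm emission ratio (405 nm excitation), fitted in gain-of-signal direction versus DMSO.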

Results filed as inconclusive are left out. Active and inactive are the calls of the source. Rule for the calls, unless noted: active = hit-call score of the fitted dose curve at least 0.9, where 1 is the maximum; inconclusive = response in the unintended direction; inactive = score below 0.9.

The record followed here is PubChem BioAssay (EPA / NIEHS).

A word on the AC50: it is the concentration at which the activity in the assay is half-maximal.

Chain of Cellular tumor antigen p53 (Homo sapiens) (P04637 whole entry, looked up): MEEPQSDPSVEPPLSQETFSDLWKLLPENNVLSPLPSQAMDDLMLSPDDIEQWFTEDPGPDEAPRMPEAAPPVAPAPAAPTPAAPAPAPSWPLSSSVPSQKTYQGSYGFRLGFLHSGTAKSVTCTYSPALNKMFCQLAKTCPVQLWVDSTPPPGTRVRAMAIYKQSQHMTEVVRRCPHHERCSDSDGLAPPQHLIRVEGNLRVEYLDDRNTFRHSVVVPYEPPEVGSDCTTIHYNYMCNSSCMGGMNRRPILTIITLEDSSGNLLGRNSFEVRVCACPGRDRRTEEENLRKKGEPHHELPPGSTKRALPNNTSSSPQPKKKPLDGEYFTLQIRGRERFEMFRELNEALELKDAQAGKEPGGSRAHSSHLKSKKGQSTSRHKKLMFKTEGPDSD
Chain of PGR (gene 5241) (P06401 whole entry, looked up): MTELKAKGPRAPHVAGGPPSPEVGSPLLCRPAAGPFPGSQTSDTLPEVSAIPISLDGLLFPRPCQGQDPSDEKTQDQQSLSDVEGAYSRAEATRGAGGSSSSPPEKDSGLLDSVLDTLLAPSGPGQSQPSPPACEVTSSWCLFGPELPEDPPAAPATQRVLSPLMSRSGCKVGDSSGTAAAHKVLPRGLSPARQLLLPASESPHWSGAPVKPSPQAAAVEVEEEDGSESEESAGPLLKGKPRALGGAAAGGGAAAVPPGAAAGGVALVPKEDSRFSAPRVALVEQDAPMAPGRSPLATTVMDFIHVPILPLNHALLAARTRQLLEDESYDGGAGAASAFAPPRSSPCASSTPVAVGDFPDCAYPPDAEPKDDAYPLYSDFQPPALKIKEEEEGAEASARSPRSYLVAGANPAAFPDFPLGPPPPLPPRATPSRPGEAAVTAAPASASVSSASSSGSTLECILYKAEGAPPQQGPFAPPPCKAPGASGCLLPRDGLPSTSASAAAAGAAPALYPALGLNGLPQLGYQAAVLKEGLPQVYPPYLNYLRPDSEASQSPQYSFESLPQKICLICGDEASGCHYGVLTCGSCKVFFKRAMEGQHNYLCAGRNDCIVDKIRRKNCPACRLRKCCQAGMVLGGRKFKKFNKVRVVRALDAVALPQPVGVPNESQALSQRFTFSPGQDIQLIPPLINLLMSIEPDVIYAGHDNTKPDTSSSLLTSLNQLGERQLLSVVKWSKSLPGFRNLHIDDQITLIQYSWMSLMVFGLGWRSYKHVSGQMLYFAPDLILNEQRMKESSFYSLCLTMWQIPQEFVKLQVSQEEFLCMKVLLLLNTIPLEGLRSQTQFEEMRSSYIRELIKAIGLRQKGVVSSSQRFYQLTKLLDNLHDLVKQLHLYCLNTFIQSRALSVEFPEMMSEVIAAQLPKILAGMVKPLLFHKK

In the case of `Cc1cc(C)c(C=C2C(=O)Nc3ccccc32)[nH]1`, the result in test [1], in test [2], in test [3], in [4], in [5] and in test [6] was inactive. In addition, the call in test [7], in [8], in [9], in [10], in [11] and in [13] was inactive. For the same compound, in test [12], the AC50 was 15.2 µM (active).

In the case of `O=C(OCC1(COC(=O)c2cccnc2)CCCC(COC(=O)c2cccnc2)(COC(=O)c2cccnc2)C1O)c1cccnc1`, the call in [1], in [2], in test [3] and in test [4] was inactive.

In the case of `CC(C)CCOC(=O)c1ccc(N(C)C)cc1`, the outcome in test [1], in [2], in test [3], in [4] and in test [14] was inactive.

Take `CCOC(=O)C(C)O` (stereo unspecified): the compound was called inactive in test [1], in test [2], in test [3], in test [4] and in test [14].

On to `COC(=O)C(c1ccccc1Cl)N1CCc2sccc2C1` (stereo unspecified), for which the compound was called inactive in test [1], in [2], in test [15], in [4], in test [6] and in [7]. Also, the compound was called inactive in [10]. Further, the AC50 in test [5] was 28.9 µM (active); in test [9] it was 23 µM (active).

In the case of `O=C(O)COc1nn(Cc2ccccc2)c2ccccc12`, the call in test [1], in test [2], in [3], in test [4] and in test [14] was inactive.
